The text below walks through data of PubChem BioAssay (NCI).

Common to all, as to test: NCI-60 one-dose screen, 48 h (100 = growth as untreated, 0 = no growth, -100 = all killed)
For one assay, the system named is SK-MEL-2 melanoma. Conditions: 10 µM unless noted.
A further assay relates to EKVX NSCLC. The settings on record: 10 µM unless noted.
The subject of another assay is SN12C renal. The settings on record: 10 µM unless noted.
The subject of another assay is UO-31 renal. Conditions: 10 µM unless noted.
Another assay relates to TK-10 renal. Conditions: 10 µM unless noted.
The subject of a further assay is A498 renal. The settings on record: 10 µM unless noted.
The test system of another assay is CCRF-CEM leukemia. Conditions: 10 µM unless noted.
The next assay has as its system MOLT-4 leukemia. Conditions: 10 µM unless noted.
The subject of a further assay is SR leukemia. The settings on record: 10 µM unless noted.
For the next assay, the system named is RPMI-8226 leukemia. Conditions: 10 µM unless noted.
The subject of a further assay is OVCAR-8 ovarian. The settings on record: 10 µM unless noted.
The next assay relates to OVCAR-5 ovarian. Conditions: 10 µM unless noted.
For a further assay, the system named is OVCAR-4 ovarian. Conditions: 10 µM unless noted.
Another assay relates to SK-OV-3 ovarian. Conditions: 10 µM unless noted.
The test system of a further assay is IGROV1 ovarian. Conditions: 10 µM unless noted.
The subject of the next assay is OVCAR-3 ovarian. The settings on record: 10 µM unless noted.
A further assay deals with HS 578T breast. Conditions: 10 µM unless noted.
Another assay deals with NCI/ADR-RES ovarian. Conditions: 10 µM unless noted.
Another assay concerns CAKI-1 renal. Conditions: 10 µM.

The structures appear in SMILES notation. Compounds without any hit were thinned out: in the full panel of roughly 83,000, 20% have a hit.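 How to read the values: 0–100, growth inhibition (40 = 60% inhibited); 0, no net growth; -100 to 0, cell death (-40 = 40% of starting cells died; -100 = all dead).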 Unmarked numbers belong to inactive results. Calls of active or inactive are those of the source. How the source made its calls: active means growth percent below 10; inactive means the rest.

Consider `C=CC(=O)NC(=O)Nc1ccccc1Cl`, for which the growth in the assay with SK-MEL-2 melanoma is 86%; in the assay with EKVX NSCLC, 94.7%; in the assay on SN12C renal it was 83.5%; with UO-31 renal, 59.8%; in the assay on TK-10 renal, 45.2%; in the assay on A498 renal, 109%. Also, the growth was 37.2% with CCRF-CEM leukemia; 39.6% in the assay with MOLT-4 leukemia; 39.8% in the assay on SR leukemia; 21.4% with RPMI-8226 leukemia; 84.5% in the assay on OVCAR-8 ovarian; 111% with OVCAR-5 ovarian. In addition, the growth in the assay with OVCAR-4 ovarian was 103%; in the assay with SK-OV-3 ovarian, 87.3%; in the assay with IGROV1 ovarian it was 88.2%; with OVCAR-3 ovarian, 68.7%; in the assay on HS 578T breast, 96.8%; with NCI/ADR-RES ovarian it was 105%.

In the case of `C[C@@H]1CC2C3C[C@H](F)C4=CC(=O)C=C[C@]4(C)[C@@]3(F)[C@@H](O)C[C@]2(C)[C@@]1(O)C(=O)CO` (some centres undefined), the growth with SK-MEL-2 melanoma was 94.2%; in the assay with EKVX NSCLC it was 64.9%; with SN12C renal it was 51.6%; with UO-31 renal it was 71.6%; in the assay with TK-10 renal, 102%; with CAKI-1 renal, 75.8%. Moreover, the growth in the assay with A498 renal is 123%; in the assay with CCRF-CEM leukemia, 40%; with MOLT-4 leukemia, 76.8%; with SR leukemia, 99%; with RPMI-8226 leukemia it was 64.8%; in the assay with OVCAR-8 ovarian, 82.1%. The growth in the assay with OVCAR-4 ovarian was 113%; in the assay on IGROV1 ovarian it was 99.8%; with OVCAR-3 ovarian, 113%; in the assay on HS 578T breast it was 112%; in the assay with NCI/ADR-RES ovarian, 83.1%.

Take `CCOC(=O)NNc1nncc2ccccc12`: the growth in the assay on SK-MEL-2 melanoma is 119%; with EKVX NSCLC it was 78.3%; with SN12C renal, 97%; in the assay with UO-31 renal, 90.4%; in the assay with TK-10 renal, 106%; with CAKI-1 renal, 84.1%. Moreover, the growth was 96% with A498 renal; 109% in the assay with CCRF-CEM leukemia; 94% in the assay on MOLT-4 leukemia; 93.3% in the assay with SR leukemia; 105% in the assay on RPMI-8226 leukemia; 98.2% in the assay with OVCAR-8 ovarian. The growth was 116% in the assay on OVCAR-4 ovarian; 101% in the assay with SK-OV-3 ovarian; 121% in the assay on OVCAR-3 ovarian; 98.9% with HS 578T breast; 103% in the assay with NCI/ADR-RES ovarian.

On to `CCCCCCCCCCCCCCCCCCNCc1ccc(Cl)cc1`, for which the growth in the assay with SK-MEL-2 melanoma was -73.3% (active); in the assay with EKVX NSCLC, -30.2% (active); with SN12C renal, -60.8% (active); with UO-31 renal it was -78.6% (active); in the assay with TK-10 renal, -65.1% (active); in the assay on A498 renal it was -75.8% (active). The growth in the assay with CCRF-CEM leukemia is -45.9% (active); in the assay on MOLT-4 leukemia it was -62.1% (active); in the assay with SR leukemia it was -30.1% (active); with RPMI-8226 leukemia, -53.9% (active); in the assay on OVCAR-8 ovarian, -62.7% (active); with OVCAR-5 ovarian, -59.5% (active). For the same compound, the growth is -69.1% (active) in the assay with OVCAR-4 ovarian; -33.1% (active) in the assay with SK-OV-3 ovarian; -64.6% (active) in the assay with IGROV1 ovarian; -87.9% (active) in the assay with OVCAR-3 ovarian; -48.7% (active) with HS 578T breast; -64.6% (active) in the assay on NCI/ADR-RES ovarian.

For `Cc1cc(C)c(O)c(C(=O)CC(Br)C(=O)O)c1` (centres undefined), the growth in the assay on SK-MEL-2 melanoma was 89.5%; in the assay with EKVX NSCLC, 99.4%; in the assay with SN12C renal, 110%; in the assay on UO-31 renal it was 77.7%; with TK-10 renal, 107%; in the assay on A498 renal, 117%. The growth is 65.2% with CCRF-CEM leukemia; 88.5% in the assay with MOLT-4 leukemia; 78.3% in the assay with SR leukemia; 35.8% with RPMI-8226 leukemia; 105% in the assay on OVCAR-8 ovarian; 106% with OVCAR-5 ovarian. In addition, the growth in the assay on OVCAR-4 ovarian is 106%; in the assay with SK-OV-3 ovarian it was 103%; in the assay with IGROV1 ovarian, 106%; with OVCAR-3 ovarian, 108%; with HS 578T breast, 107%; in the assay with NCI/ADR-RES ovarian, 103%.

Take `C#C[C@@]1(O)[C@@H](CO)O[C@@H](n2cc(Br)c3c(Cl)ccnc32)[C@@H]1O`: the growth in the assay on SK-MEL-2 melanoma was 68.7%; in the assay on EKVX NSCLC it was 58.7%; in the assay with SN12C renal, 23.7%; in the assay on UO-31 renal, 45.2%; with TK-10 renal, 63.3%; with A498 renal, -20% (active). For the same compound, the growth is 12.8% with CCRF-CEM leukemia; 1.9% (active) in the assay on MOLT-4 leukemia; 22.4% in the assay on SR leukemia; 0.227% (active) in the assay with RPMI-8226 leukemia; -42.5% (active) in the assay on OVCAR-8 ovarian; 40.8% in the assay with OVCAR-5 ovarian. The growth in the assay on OVCAR-4 ovarian is 26.9%; in the assay with SK-OV-3 ovarian, 42.1%; in the assay with IGROV1 ovarian, 61%; in the assay with OVCAR-3 ovarian, -9.54% (active); in the assay with HS 578T breast, 40.9%; in the assay on NCI/ADR-RES ovarian, 0.838% (active).

On to `COc1cc(/C=C/C(=O)c2ccc(Oc3ncnc4ccccc34)cc2)cc(OC)c1OC`, for which the growth with SK-MEL-2 melanoma is 94.6%; in the assay with EKVX NSCLC, 87%; in the assay on SN12C renal it was 68.3%; in the assay on UO-31 renal it was 51.6%; in the assay on TK-10 renal it was 100%; in the assay with A498 renal, 104%. Also, the growth with CCRF-CEM leukemia was 36.6%; with MOLT-4 leukemia, 62.3%; with SR leukemia, 38.1%; in the assay on RPMI-8226 leukemia, 24.3%; with OVCAR-8 ovarian, 74.9%; in the assay with OVCAR-5 ovarian, 88.2%. Also, the growth with OVCAR-4 ovarian is 73.6%; in the assay with SK-OV-3 ovarian, 83.6%; in the assay on IGROV1 ovarian it was 66.5%; in the assay with OVCAR-3 ovarian, 35.6%; in the assay with HS 578T breast, 97.1%; with NCI/ADR-RES ovarian, 70.3%.
